BLM inh – blocks DNA unwinding by human BLM helicase; recombinant BLM DNA unwinding, fluorescence dequenching; P54132; 350,000 tested, 0.2% active; AID 2528; Potency, µM (series often up to 56.1 µM), usual class: inhibitors; further: nearly all actives have a fitted effect of over 35% in size
PKM2 act – increases activity of human pyruvate kinase M2. P14618. purified PKM2, Kinase-Glo ATP luminescence, activation; response scale: 0% is enzyme alone, no compound. Potency, µM (highest dose often 57.5 µM), most hits filed as activators. 260,000 tested, 0.34% active; further: nearly all actives have a fitted effect of over 55% in size
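ATP formation by purified human PK-M2, quantified via coupled luciferase luminescence after 1 h at room temperature with 0.1 mM ADP and 0.5 mM PEP final.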
APE1 inh – inhibitors of human APE1 endonuclease; P27695; recombinant APE1, TAMRA/BHQ-2 abasic DNA cleavage fluorescence; Potency, µM (series often up to 65.8 µM), usual class: inhibitors; 350,000 tested, 0.35% active; AID 2517; further: nearly all actives have a fitted effect of over 55% in size
Target sequence (P27695 whole entry, looked up): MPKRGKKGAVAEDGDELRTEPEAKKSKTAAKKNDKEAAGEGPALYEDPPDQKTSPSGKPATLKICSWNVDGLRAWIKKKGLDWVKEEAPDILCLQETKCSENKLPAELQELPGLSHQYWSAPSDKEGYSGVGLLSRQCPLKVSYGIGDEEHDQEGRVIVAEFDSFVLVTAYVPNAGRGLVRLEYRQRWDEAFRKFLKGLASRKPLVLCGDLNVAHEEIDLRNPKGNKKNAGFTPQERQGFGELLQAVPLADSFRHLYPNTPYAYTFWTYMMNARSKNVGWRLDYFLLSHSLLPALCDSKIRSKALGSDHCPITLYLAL
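Step 1: APE1 (0.75 nM) with compound, 15 min RT. Step 2: add 50 nM fluorophore/quencher THF duplex. Step 3: three fluorescence reads 60 s apart (525/598 nm); read 3 minus read 1 = reaction progress.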
RECQ1 inh – inhibitors of human RECQ1 DNA helicase; P46063; RECQ1 DNA unwinding, red fluorescence kinetic read; Potency, µM (top dose mostly 57.3 µM), actives largely listed as inhibitors; 240,000 tested, 0.54% active; further: nearly all actives have a fitted effect of over 30% in size
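RECQ1T1 50 nM; forked duplex (20 bp + 30-nt ss tails) 200 nM, ATP 2 mM final; pH 8.0, 2 mM MgCl2, 2.5 ug/ml poly(dI-dC); 15 min compound preincubation; discontinuous kinetic read over 2 h at RT.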
JMJD2E inh – inhibitors of human JMJD2E histone demethylase; JMJD2E catalytic domain, FDH-coupled NADH fluorescence (FDH is formaldehyde dehydrogenase); Potency, µM (top dose mostly 57.1 µM), actives largely listed as inhibitors; 230,000 tested, 1.6% active; AID 2147; active means well fitted inhibition curve with a large enough effect, not every such curve was filed as active; inconclusive means small, poorly fitted or top-dose-only effect, or another doubt; inactive means no such curve, though single readings can be large or run the other way; further: nearly all actives have a fitted effect of over 50% in size
Target sequence (B2RXH2 1-337 limits assumed): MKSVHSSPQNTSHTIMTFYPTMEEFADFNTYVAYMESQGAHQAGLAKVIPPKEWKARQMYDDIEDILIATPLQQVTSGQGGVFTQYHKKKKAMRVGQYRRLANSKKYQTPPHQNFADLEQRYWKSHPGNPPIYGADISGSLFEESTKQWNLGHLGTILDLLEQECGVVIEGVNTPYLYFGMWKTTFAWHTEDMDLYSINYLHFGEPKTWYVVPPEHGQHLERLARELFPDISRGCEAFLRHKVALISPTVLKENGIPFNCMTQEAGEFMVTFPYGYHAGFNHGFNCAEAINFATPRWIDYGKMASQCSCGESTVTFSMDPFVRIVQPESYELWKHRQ
Each line names hits and unclear results; the compound was inactive in the other large screens; ! = a repeat was not active. This is one part of a sample in which hits are shown more often than they occur. Unless noted, the call rests on the fitted dose curve; in most records, active means well fitted curve in the direction sought with a large enough effect; inconclusive means small, poorly fitted or top-dose-only effect, or another doubt; inactive means no such curve, though single readings can be large; an effect the other way counts as inactive or inconclusive.

BrC(Br)C(Br)Br	none (no result: BLM inh, PKM2 act, JMJD2E inh)
Oc1ccc(NCc2ccccc2OCc2ccccc2)cc1	BLM inh inconclusive, APE1 inh inconclusive, JMJD2E inh 11µM
Cc1ccc(-n2cccc2/C=C2/C(=N)N3C(=NC2=O)SN=C3S(C)(=O)=O)cc1Cl	BLM inh 28.2µM, JMJD2E inh 22.4µM
COC(=O)[C@@H]1[C@@H](O)[C@]2(O)c3ccccc3O[C@]2(c2ccccc2)[C@H]1c1ccccc1	none (no result: PKM2 act, JMJD2E inh)
O=C1c2sc3nc4n(c(=O)c3c2CCC1Br)CCCCC4 (stereo not drawn)	BLM inh 25µM, JMJD2E inh 18µM
N[C@H](C(=O)O)c1nn[nH]n1	JMJD2E inh 20µM (no result: PKM2 act)
COc1ccc(Cl)cc1Nc1nnc(-c2ccncc2)s1	APE1 inh 8.44µM (no result: PKM2 act, RECQ1 inh, JMJD2E inh)
Oc1c(Cl)cc(Cl)c2cccnc12	JMJD2E inh 14µM
CCCn1c(=O)n(-c2cc(Cl)c(OC)cc2OC)c(=O)c2c3c(sc21)CN(C(C)=O)CC3	none (no result: PKM2 act, APE1 inh, RECQ1 inh, JMJD2E inh)
Cc1ccc(-c2nc(NCCCO)c3ccccc3n2)cc1	none (no result: RECQ1 inh, JMJD2E inh)
O=C(c1cc(O)c(O)c([N+](=O)[O-])c1)c1ccccc1F	RECQ1 inh 2.24µM, JMJD2E inh 11.2µM (no result: BLM inh, PKM2 act)
CSCC[C@H](NC(=O)[C@H](CC(C)C)NC(=O)[C@@H]1CCCN1C(=O)[C@H](Cc1ccccc1)NC(=O)[C@H](Cc1ccccc1)NC(=O)[C@H](CCC(N)=O)NC(=O)[C@H](CCC(N)=O)NC(=O)[C@@H]1CCCN1C(=O)[C@H](CCCCN)NC(=O)[C@@H]1CCCN1C(=O)[C@@H](N)CCCN=C(N)N)C(N)=O	none (no result: PKM2 act, JMJD2E inh)
CCn1c(=O)cc(OCC(=O)N(C)c2cc(Cl)ccc2C)c2ccccc21	none (no result: PKM2 act, APE1 inh, RECQ1 inh, JMJD2E inh)
NC[C@H]1O[C@H](O[C@H]2[C@H](O)[C@@H](O[C@H]3O[C@H](CO)[C@@H](O)[C@H](N)[C@H]3O)[C@H](N)C[C@@H]2N)[C@H](N)[C@@H](O)[C@@H]1O	none (no result: BLM inh, PKM2 act, RECQ1 inh, JMJD2E inh)
CC(C)[C@H](NC(=O)[C@@H]1CSC2c3ccccc3C(=O)N21)C(=O)NCc1ccco1 (stereo partly drawn)	none (no result: PKM2 act, RECQ1 inh, JMJD2E inh)
CN(C)C(=O)c1ccc(-c2nc(NCc3ccccc3)c3ccccc3n2)cc1	none (no result: PKM2 act)
CC1(C)CC(=O)C(C(C2=C(O)CC(C)(C)CC2=O)c2ccc([N+](=O)[O-])cc2)C(=O)C1 (stereo not drawn)	none
COc1ccc(S(=O)(=O)Nc2ccc(F)c(Cl)c2)cc1OC	PKM2 act 16µM
Cc1nn(CCC(=O)N2CCN(S(=O)(=O)c3ccccc3)CC2)c(C)c1C	PKM2 act 11.2µM (no result: RECQ1 inh, JMJD2E inh)
N#Cc1cc2c([nH]c1=S)CCCC2	none
CN1COc2ccc3ccccc3c2C1	JMJD2E inh 14µM
COC(=O)c1ccn(CC(=O)NC2CCCCC2)n1	APE1 inh 30µM (no result: PKM2 act, RECQ1 inh, JMJD2E inh)
N#CC1=C(S)N(c2ccccc2)C(c2ccc(-c3ccc(Cl)c(Cl)c3)o2)NC1=O (stereo not drawn)	JMJD2E inh 25µM
O=C(NCCc1ccc(F)cc1)C(=O)NCC(c1cccs1)S(=O)(=O)c1ccc(F)cc1 (stereo not drawn)	none (no result: PKM2 act, APE1 inh, RECQ1 inh, JMJD2E inh)
COc1ccc(OC)c(Nc2nc(NCc3ccco3)c3ccccc3n2)c1	BLM inh 28.2µM (no result: RECQ1 inh, JMJD2E inh)
CCCCn1c(SCC(=O)Nc2cc(C)on2)nc2c1c(=O)n(C)c(=O)n2C	PKM2 act 20µM
Oc1c(I)cc(I)c2cccnc12	JMJD2E inh 14µM
Cc1ccc(CN(C)C(=O)C2CCCN2C(=O)c2cccs2)o1 (stereo not drawn)	PKM2 act 14.1µM
COc1ccc(C)cc1S(=O)(=O)Nc1ccc(F)c(Cl)c1	none
COc1ccc(OCC(O)CNC(=O)c2ccc(OC)cc2)cc1 (stereo not drawn)	none
CC(=O)c1ccc(S(=O)(=O)Nc2cccc(-c3ccc(N4CCOCC4)nn3)c2)cc1	none (no result: BLM inh, PKM2 act, RECQ1 inh, JMJD2E inh)
O=C(Nc1ccc(S(=O)(=O)Nc2ncccn2)cc1)c1ccc2ncsc2c1	JMJD2E inh 3.16µM
Cc1ccc(NC(=O)c2oc3ccc(S(=O)(=O)N4CCCCCC4)cc3c2C)c(C)c1	none (no result: PKM2 act, APE1 inh, RECQ1 inh, JMJD2E inh)
CN(C)C(=O)c1cn(CCC#N)nc1-c1ccc2ccccc2c1	none (no result: RECQ1 inh, JMJD2E inh)
C[C@H](Cc1nc2c(cnn2-c2ccccc2Cl)c(=O)[nH]1)C(F)(F)F	none (no result: PKM2 act, JMJD2E inh)
O=C(O)CN(CC(=O)O)c1ccccc1OCCOc1ccccc1N(CC(=O)O)CC(=O)O	none (no result: PKM2 act, JMJD2E inh)
COc1ccc(N2CCN(C3C(=O)c4ccccc4N3C(C)=O)CC2)cc1 (stereo not drawn)	none (no result: PKM2 act, APE1 inh, RECQ1 inh, JMJD2E inh)
COc1ccc(CN2C=C3C(=O)C(C)(OC(=O)CCc4ccccc4)C(=O)C=C3C=C2c2ccc(C#N)cc2)cc1 (stereo not drawn)	JMJD2E inh inconclusive
O=C(O)c1cccnc1C(=O)O	JMJD2E inh 2µM (no result: PKM2 act)
CCOC(=O)c1c(-c2ccc(C)o2)csc1NC(=S)NC(=O)c1ccccc1Br	PKM2 act 3.16µM
Cc1cc(Nc2ccccc2)nc(-c2ccccc2O)n1	JMJD2E inh inconclusive
O=[N+]([O-])/C(C=Nc1ccccc1O)=C\Nc1ccccc1O	JMJD2E inh 13µM
Cc1cccc(N2CCN(c3cc(C)nc4c(-c5ccc(Cl)cc5)c(C)nn34)CC2C)c1 (stereo not drawn)	none (no result: PKM2 act, APE1 inh, RECQ1 inh, JMJD2E inh)
Cc1cc(C(=O)O)ccc1-c1ccc(/C=C2\NC(=O)N(Cc3ccccc3Cl)C2=O)o1	PKM2 act 20µM
Cc1cccc(-n2c(O)c(C=Nc3cc(O)ccc3C)c3ccccc3c2=O)n1	none
CC(C)C[C@H](N)c1nnc(S(=O)(=O)Cc2ccc(F)cc2)o1	PKM2 act 10µM
C=CCC(O)[C@H](Cc1cnc2ccccc2c1)[C@H](/C=C/CCCC)c1ccccc1 (stereo partly drawn)	none (no result: PKM2 act, JMJD2E inh)
COC(=O)[C@H](Cc1ccccc1)NC(=O)[C@@H](C)CO	none (no result: PKM2 act, JMJD2E inh)
Cc1ccc(/C=C/C(=O)N2CCN(S(=O)(=O)c3c(C)c(C)cc(C)c3C)CC2)o1	PKM2 act 3.16µM
COC(=O)c1cc(-c2ccccc2)sc1N	none
Clc1cccc(Cl)c1CNc1ccc(N2CCCC2)cc1	APE1 inh inconclusive, JMJD2E inh 13µM
C=CCn1c(CNc2ccccc2)nnc1SCC(=O)N/N=C/c1ccccc1O	JMJD2E inh 14.1µM
OCCCNc1c2ccccc2nc2ccccc12	APE1 inh 17µM (no result: PKM2 act, RECQ1 inh, JMJD2E inh)
CSCC[C@H](NC(=O)[C@H](CC(C)C)NC(=O)[C@H](CO)NC(=O)[C@H](CCC(=O)O)NC(=O)[C@H](CC(C)C)NC(=O)[C@H](Cc1ccc(O)cc1)NC(=O)[C@H](CCCCN)NC(=O)[C@H](CCCCN)NC(=O)[C@H](C)NC(=O)[C@H](CO)NC(=O)[C@H](CC(C)C)NC(=O)[C@H](CCC(N)=O)NC(=O)CNC(=O)[C@H](CC(C)C)NC(=O)[C@H](CC(C)C)NC(=O)[C@H](CCCCN)NC(=O)[C@H](CO)NC(=O)[C@H](Cc1ccccc1)NC(=O)[C@H](CC(=O)O)NC(=O)[C@H](CO)NC(=O)[C@@H](NC(=O)[C@H](Cc1ccccc1)NC(=O)[C@@H](NC(=O)CNC(=O)[C@H](CC(=O)O)NC(=O)[C@H](C)NC(=O)[C@@H](N)Cc1cnc[nH]1)C(C)C)[C@@H](C)O)C(N)=O	none (no result: PKM2 act, JMJD2E inh)
CC1C(=O)NN=C1C(=O)N/N=C\c1ccc(O)cc1O (stereo not drawn)	RECQ1 inh inconclusive, JMJD2E inh 22µM
CCOC(=O)C1=C(CSc2nc(-c3ccccc3)ccc2C#N)OC(N)=C(C#N)C1c1ccc(OC)cc1 (stereo not drawn)	RECQ1 inh 10µM
Cc1cc(/C=C2/C(=N)N3C(=NC2=O)SN=C3S(C)(=O)=O)c(C)n1-c1ccc(F)cc1	JMJD2E inh 31.6µM
O=C(CSc1ccccc1)Nc1nc2ccccc2[nH]1	none
CCCCC1=CC2=CC(=O)C(C)(OC(=O)CC)C(=O)C2=CN1c1ccccc1 (stereo not drawn)	JMJD2E inh 25µM!
